From PubChem BioAssay AID894 (National Center for Advancing Translational Sciences (NCATS), 2007)
Values joined by “and” are separate entries in the source; they are usually repeats but may differ in a detail not shown here. Identical values can stand only once. About 6,500 (4.3%) of roughly 150,000 compounds were called active. Inconclusive results (about 12%) are left out. The sample holds actives, similar compounds and a random draw of the others, so the mix is not that of the screen. Calls come from the whole dose curve; as a rule, active = well fitted inhibition curve with a large enough effect (not every such curve was filed as active); inconclusive = small, poorly fitted or top-dose-only effect, or another doubt; inactive = no such curve, though single readings can be large or run the other way.

Target: 15-hydroxyprostaglandin dehydrogenase [NAD(+)] (Homo sapiens) (UniProt P15428)
Sequence (P15428 whole entry, looked up): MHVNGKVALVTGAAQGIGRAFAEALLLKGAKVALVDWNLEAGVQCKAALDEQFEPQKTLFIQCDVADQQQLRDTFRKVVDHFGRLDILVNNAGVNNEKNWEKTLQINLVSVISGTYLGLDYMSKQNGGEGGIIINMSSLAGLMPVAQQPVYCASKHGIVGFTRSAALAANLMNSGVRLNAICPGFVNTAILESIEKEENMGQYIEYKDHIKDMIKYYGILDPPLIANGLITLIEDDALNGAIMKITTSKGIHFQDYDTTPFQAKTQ
Test: qHTS Assay for Inhibitors of HPGD (15-Hydroxyprostaglandin Dehydrogenase)
Conditions: purified HPGD, NADH fluorescence kinetic, PGE2 substrate; activity change, negative = inhibition: active compounds read low
In short: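 20 nM HPGD preincubated 15 min at room temperature with compound in 50 mM Tris-HCl pH 8, 0.01% Tween 20. Started with 1 mM NAD+ and 30 uM prostaglandin E2; NADH fluorescence (360/450 nm) read 5 times over 30-s intervals, last minus first.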
% is set by controls: 0 for no effect and ±100 for the full control effect; potency is the fitted concentration of half-maximal effect.

**Q.** Which activity change, negative = inhibition does the source give for `O=C(NC(CC(=O)N1CCN(c2ccccc2)CC1)c1ccccc1)c1ccccc1Cl` (stereo unspecified) here?
**A.** The activity change, negative = inhibition was -5.04% (inactive).

**Q.** Which activity change, negative = inhibition does the source give for `COc1cc(Cl)c(S(=O)(=O)n2cnc(C)c2)cc1Cl` here?
**A.** The activity change, negative = inhibition was 0.989% (inactive).

**Q.** `COCCCNC(=S)NC(=O)c1ccc([N+](=O)[O-])cc1` was tested. Which activity change, negative = inhibition did it give?
**A.** Its activity change, negative = inhibition is -5.32% (inactive).

**Q.** For `NC1=C([N+](=O)[O-])C(c2ccccc2)C2=C(CCCC2=O)O1` (stereo unspecified), which Potency is on record?
**A.** The Potency was 20 µM (active).

**Q.** Which activity change, negative = inhibition does the source give for `Cc1n[nH]c(=S)n1/N=C/c1ccc(Br)o1` here?
**A.** Its activity change, negative = inhibition is -10% (inactive).

**Q.** For `Cc1cc(C(=O)N/N=C/c2ccc(O)c([N+](=O)[O-])c2)c(C)n1-c1ccc(F)cc1`, which activity change, negative = inhibition is on record?
**A.** Its activity change, negative = inhibition is -20.1% (inactive).

**Q.** Which activity change, negative = inhibition does the source give for `CCOC(=O)c1sc(NC(=O)c2ccncc2)nc1C` here?
**A.** Its activity change, negative = inhibition is -16.2% (inactive).

**Q.** `O=C(Nc1ccc2nc3n(c(=O)c2c1)CCCCC3)c1ccccc1Cl` was tested. Which activity change, negative = inhibition did it give?
**A.** Its activity change, negative = inhibition is -20.5% (inactive).

**Q.** With `O=C(O)Cc1ccc(-c2ccccc2)cc1` as the compound, how does the activity change, negative = inhibition read?
**A.** Its activity change, negative = inhibition is -9.59% (inactive) and -19% (inactive).

**Q.** How did the activity change, negative = inhibition turn out when `CC(=O)Nc1ccc(S(=O)(=O)NCCc2ccccc2)cc1` was run?
**A.** The activity change, negative = inhibition was -7.41% (inactive).

**Q.** For `CCc1ccc(NC(=O)CC2C(=O)NCCN2C(=S)Nc2ccccc2)cc1` (stereo unspecified), which activity change, negative = inhibition is on record?
**A.** Its activity change, negative = inhibition is -10.9% (inactive).

**Q.** Which activity change, negative = inhibition does the source give for `Cc1cc(F)ccc1S(=O)(=O)N1CCCOC1CNC(=O)C(=O)NCCC1=CCCCC1` (stereo unspecified) here?
**A.** Its activity change, negative = inhibition is -6.01% (inactive).

**Q.** Which activity change, negative = inhibition does the source give for `FC(F)(F)c1cc(-c2ccco2)nc(N2CCOCC2)n1` here?
**A.** The activity change, negative = inhibition was -8.04% (inactive).

**Q.** How did the Potency turn out when `COc1cc(/C=C2/C(=O)ON=C2C)ccc1OCc1ccccc1F` was run?
**A.** The Potency was 1.58 µM (active).

**Q.** `CC(CNc1ccc([N+](=O)[O-])c2cccnc12)Nc1c([N+](=O)[O-])cc(C(F)(F)F)cc1[N+](=O)[O-]` (stereo unspecified) was tested. Which activity change, negative = inhibition did it give?
**A.** The activity change, negative = inhibition was -20.4% (inactive).

**Q.** For `Cc1c(C(=O)NCc2ccccc2)cnn1-c1ccccc1`, which Potency is on record?
**A.** The Potency was 17.8 µM (active).

**Q.** How did the activity change, negative = inhibition turn out when `CC(=O)c1c(N2CCN(c3ccc(F)cc3)CC2)nc(=S)n(-c2ccccc2)c1C` was run?
**A.** The activity change, negative = inhibition was -7.92% (inactive).

**Q.** Which activity change, negative = inhibition does the source give for `CC(=O)c1sc(N/N=C\c2ccc(C)cc2)nc1C` here?
**A.** The activity change, negative = inhibition was -20.1% (inactive).

**Q.** `Cc1cc(C)c(C#N)c(SCC(=O)NN2CC(=O)N(c3ccccc3F)CC2=O)n1` was tested. Which activity change, negative = inhibition did it give?
**A.** Its activity change, negative = inhibition is -14% (inactive).

**Q.** `O=C(NCc1ccco1)c1cc(-c2cccnc2)nc2ccc(Cl)cc12` was tested. Which activity change, negative = inhibition did it give?
**A.** Its activity change, negative = inhibition is -28% (inactive).

**Q.** For `CCOC(=O)C1CCCN(C(=O)c2cncc(Br)c2)C1` (stereo unspecified), which activity change, negative = inhibition is on record?
**A.** The activity change, negative = inhibition was -7.12% (inactive).

**Q.** `Cc1ccc2[nH]cc(CCCN3C(=O)c4ccccc4C3=O)c2c1` was tested. Which activity change, negative = inhibition did it give?
**A.** Its activity change, negative = inhibition is -4.52% (inactive).

**Q.** Which Potency does the source give for `O=C(OCC#CCSc1nnc(-c2ccncc2)o1)c1sc2ccccc2c1Cl` here?
**A.** Its Potency is 20 µM (active).

**Q.** For `Cc1ccccc1-c1ccc(Nc2ccc(C(=O)N3CCOCC3)cc2)nn1`, which Potency is on record?
**A.** Its Potency is 22.4 µM (active).

**Q.** For `CCCc1cc(=O)[nH]c(SCc2ccc(C#N)cc2)n1`, which Potency is on record?
**A.** Its Potency is 15.8 µM (active).

**Q.** Which Potency does the source give for `c1ccc(CSc2nnc(-c3ccco3)c(-c3ccco3)n2)cc1` here?
**A.** The Potency was 4.47 µM (active).

**Q.** Which activity change, negative = inhibition does the source give for `CC(=O)Nc1cccc(/C(C)=N/NC(=O)c2ccccc2Cl)c1` here?
**A.** Its activity change, negative = inhibition is -5.88% (inactive).

**Q.** Which Potency does the source give for `O=C(O)c1cccc(S(=O)(=O)Nc2ccc(O)cc2Sc2nc3ccccc3s2)c1` here?
**A.** The Potency was 10 µM (active).

**Q.** With `Cc1ccc(C2C3=C(Nc4[nH]n(-c5ccccc5)c(=O)c42)c2ccccc2C3=O)cc1` (stereo unspecified) as the compound, how does the activity change, negative = inhibition read?
**A.** Its activity change, negative = inhibition is -23.6% (inactive).

**Q.** With `Cc1ccc(-n2c(Cc3cccs3)nnc2SCC(=O)OC(C)C)cc1` as the compound, how does the activity change, negative = inhibition read?
**A.** The activity change, negative = inhibition was -15.1% (inactive).

**Q.** How did the activity change, negative = inhibition turn out when `COCCOC(=O)c1c(C)oc2cc(Br)c(OCC(N)=O)cc12` was run?
**A.** Its activity change, negative = inhibition is -7.04% (inactive).

**Q.** `O=C(Cn1cnc2c(cnn2-c2ccccc2)c1=O)NCc1ccccc1` was tested. Which activity change, negative = inhibition did it give?
**A.** Its activity change, negative = inhibition is -9.12% (inactive).

**Q.** Which activity change, negative = inhibition does the source give for `CC(C)(C)c1nc(NCC2CCCO2)c2nnn(Cc3ccccc3)c2n1` (stereo unspecified) here?
**A.** The activity change, negative = inhibition was -9.49% (inactive).

**Q.** For `CCC(C)NC(=O)c1ccc(N2CCC3(CC2)OCCO3)c([N+](=O)[O-])c1` (stereo unspecified), which Potency is on record?
**A.** Its Potency is 39.8 µM (active).

**Q.** `CN(C)S(=O)(=O)c1cccc(NC(=S)N/N=C/C(=O)c2ccccc2)c1` was tested. Which activity change, negative = inhibition did it give?
**A.** The activity change, negative = inhibition was -16% (inactive).

**Q.** For `CCOc1ccc2nc(NC(=O)c3cc([N+](=O)[O-])ccc3N3CCOCC3)sc2c1`, which activity change, negative = inhibition is on record?
**A.** Its activity change, negative = inhibition is -5.12% (inactive).

**Q.** With `Cc1cc(SCC(=O)c2ccccc2)nc(SCC(=O)c2ccccc2)n1` as the compound, how does the Potency read?
**A.** Its Potency is 28.2 µM (active).

**Q.** For `Cc1cc(C(C)(C)C)cc(C)c1N`, which activity change, negative = inhibition is on record?
**A.** Its activity change, negative = inhibition is 2.4% (inactive).

**Q.** Which activity change, negative = inhibition does the source give for `O=C(CCn1c(SCC(=O)c2ccccc2)nc2ccccc2c1=O)NCc1ccc(F)cc1` here?
**A.** The activity change, negative = inhibition was -4.59% (inactive).

**Q.** `COc1cc(C2CC(=O)N3CN(Cc4ccccc4)CSC3=C2C#N)ccc1OCc1ccccc1` (stereo unspecified) was tested. Which Potency did it give?
**A.** Its Potency is 10 µM (active).

**Q.** Which activity change, negative = inhibition does the source give for `COc1cccc(NC(=O)c2nn(C34CC5CC(CC(C5)C3)C4)cc2[N+](=O)[O-])c1` here?
**A.** Its activity change, negative = inhibition is -4.79% (inactive).

**Q.** With `CCOC(=O)NCc1ccc2c(c1)OCO2` as the compound, how does the activity change, negative = inhibition read?
**A.** Its activity change, negative = inhibition is -9.86% (inactive).

**Q.** For `Cn1nnc2cc(C(=O)NCCC3=CCCCC3)ccc21`, which activity change, negative = inhibition is on record?
**A.** Its activity change, negative = inhibition is -28.7% (inactive).

**Q.** With `Cc1nc2ccccc2c2oc(C(=O)NCC3CCCO3)cc12` (stereo unspecified) as the compound, how does the activity change, negative = inhibition read?
**A.** The activity change, negative = inhibition was -26% (inactive).

**Q.** Which Potency does the source give for `Cc1cc2cc(CNC(=O)c3cccs3)ccc2[nH]1` here?
**A.** The Potency was 7.08 µM (active).

**Q.** With `CC(CCO)Nc1nc2c([nH]1)c(=O)n(C)c(=O)n2C` (stereo unspecified) as the compound, how does the activity change, negative = inhibition read?
**A.** The activity change, negative = inhibition was -11.6% (inactive).

**Q.** For `O=C(Nc1ccn(Cc2ccccc2)n1)c1n[nH]c([N+](=O)[O-])c1Cl`, which Potency is on record?
**A.** Its Potency is 28.2 µM (active).

**Q.** For `CCn1cc(CNC(=O)c2cc([N+](=O)[O-])c(C)c([N+](=O)[O-])c2)cn1`, which activity change, negative = inhibition is on record?
**A.** The activity change, negative = inhibition was -7.17% (inactive).

**Q.** Which activity change, negative = inhibition does the source give for `COc1cc2c3c(c1)/C(=C1/SC(=S)NC1=O)C(=O)N3C(C)(C)C=C2C` here?
**A.** Its activity change, negative = inhibition is -26.1% (inactive).

**Q.** With `CCCCNC(=O)C(=O)c1ccccc1NC(C)=O` as the compound, how does the activity change, negative = inhibition read?
**A.** The activity change, negative = inhibition was -11.5% (inactive).

**Q.** Which activity change, negative = inhibition does the source give for `O=C(NN1C(=O)C2C3C=CC(O3)C2C1=O)c1ccncc1` (stereo unspecified) here?
**A.** Its activity change, negative = inhibition is 2.88% (inactive).

**Q.** Which activity change, negative = inhibition does the source give for `Cc1ccc2[nH]c(C(=O)O)c(NC(=O)c3ccccc3[N+](=O)[O-])c2c1` here?
**A.** Its activity change, negative = inhibition is -8.36% (inactive).

**Q.** `C/C(=N\NC(=O)c1ccccc1C)c1ccc(N2CCOCC2)cc1` was tested. Which activity change, negative = inhibition did it give?
**A.** The activity change, negative = inhibition was -15.3% (inactive).

**Q.** `Cc1ccc(-c2noc(-c3ccccc3C(=O)NCC3CCCO3)n2)cc1` (stereo unspecified) was tested. Which activity change, negative = inhibition did it give?
**A.** The activity change, negative = inhibition was -6.63% (inactive).

**Q.** `CC1CN(C(=O)c2ccc3c(c2)OCO3)OC(c2ccccc2)O1` (stereo unspecified) was tested. Which activity change, negative = inhibition did it give?
**A.** The activity change, negative = inhibition was -4.25% (inactive).

**Q.** Which activity change, negative = inhibition does the source give for `O=C(Nc1ccccc1Cc1ccccc1)c1ccc2c(c1)SC1=NS(=O)(=O)CCN12` here?
**A.** The activity change, negative = inhibition was -2.73% (inactive).

**Q.** For `Cc1ccccc1CN1CCN(C(=O)c2cccc(F)c2)CC1`, which activity change, negative = inhibition is on record?
**A.** Its activity change, negative = inhibition is 2.95% (inactive).

**Q.** With `CCc1ccc(C2N3CC4([N+](=O)[O-])CN2CC([N+](=O)[O-])(C3)C4(C)C)cc1` (stereo unspecified) as the compound, how does the activity change, negative = inhibition read?
**A.** The activity change, negative = inhibition was 2.32% (inactive).

**Q.** `COc1ccc(CCN(C(=O)COc2ccccc2)c2nc(-c3ccccc3)cs2)cc1OC` was tested. Which activity change, negative = inhibition did it give?
**A.** The activity change, negative = inhibition was -5.33% (inactive).

**Q.** With `COc1ccc2c(c1)O[C@@H](c1ccc3c(c1)OCO3)[C@H](OC(=O)NCc1ccco1)C2=O` as the compound, how does the activity change, negative = inhibition read?
**A.** The activity change, negative = inhibition was -11.6% (inactive).

**Q.** How did the activity change, negative = inhibition turn out when `CCCCCCCC1=Cc2ccc(F)cc2C(C(C(=O)OC)C(=O)OC)N1C(=O)OC` (stereo unspecified) was run?
**A.** The activity change, negative = inhibition was -2.63% (inactive) and -13.1% (inactive).
